Assay outcomes as filed in PubChem BioAssay.
Hits are enriched below; roughly 11% of the tested compounds scored in any of these assays.
ALDH1A1 block: inhibitors of human aldehyde dehydrogenase 1A1 | P00352 | Purified ALDH1A1, NADH fluorescence, propionaldehyde substrate | Potency, µM (top dose mostly 75.3 µM), most hits filed as inhibitors | 220,000 tested, 7.3% active | AID 1030
HTT cytoprotect: cytoprotection in Huntington HTT-Q103 PC12 cell model; Potency, µM (highest dose often 56.4 µM), hits mostly activators; 230,000 tested, 0.14% active; PC12 HTT-Q103 induced, cytoprotection, ATP luminescence, 40 h; active = well fitted curve in the direction sought with a large enough effect; inconclusive = small, poorly fitted or top-dose-only effect, or another doubt; inactive = no such curve, though single readings can be large; an effect the other way counts as inactive or inconclusive; also: nearly all actives have a fitted effect of over 45% in size
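Compounds were screened for protection of PC12 cells against cell death after tebufenozide induction (100 nM final) of mutant Huntingtin exon 1 (Q103) fused to GFP.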
HPGD block: HPGD (human) dehydrogenase inhibition | P15428 | Potency, µM, usual class: inhibitors | 150,000 tested, 4.3% active | purified HPGD, NADH fluorescence kinetic, PGE2 substrate | AID 894
Target sequence (P15428 whole entry, looked up): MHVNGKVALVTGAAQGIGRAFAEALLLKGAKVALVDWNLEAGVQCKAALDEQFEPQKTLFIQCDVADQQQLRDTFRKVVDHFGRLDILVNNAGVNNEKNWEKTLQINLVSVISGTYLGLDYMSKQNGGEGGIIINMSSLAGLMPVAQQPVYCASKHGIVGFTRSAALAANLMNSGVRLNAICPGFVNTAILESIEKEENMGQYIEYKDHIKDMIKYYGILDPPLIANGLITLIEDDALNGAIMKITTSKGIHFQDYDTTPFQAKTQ
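20 nM HPGD preincubated 15 min at room temperature with compound in 50 mM Tris-HCl pH 8, 0.01% Tween 20. Started with 1 mM NAD+ and 30 uM prostaglandin E2; NADH fluorescence (360/450 nm) read 5 times over 30-s intervals, last minus first.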
RGS12 GoLoco inh: blocks human Gai1 binding to RGS12 GoLoco peptide, red readout; Gai1:RGS12 GoLoco peptide FP, rhodamine, 10 min; 230,000 tested, 0.44% active; P63096; Potency, µM (top dose mostly 61.6 µM), most hits filed as inhibitors; AID 880; active = well fitted inhibition curve with a large enough effect, not every such curve was filed as active; inactive = no such curve, though single readings can be large or run the other way; also: nearly all actives have a fitted effect of over 30% in size
Target sequence (P63096 whole entry, looked up): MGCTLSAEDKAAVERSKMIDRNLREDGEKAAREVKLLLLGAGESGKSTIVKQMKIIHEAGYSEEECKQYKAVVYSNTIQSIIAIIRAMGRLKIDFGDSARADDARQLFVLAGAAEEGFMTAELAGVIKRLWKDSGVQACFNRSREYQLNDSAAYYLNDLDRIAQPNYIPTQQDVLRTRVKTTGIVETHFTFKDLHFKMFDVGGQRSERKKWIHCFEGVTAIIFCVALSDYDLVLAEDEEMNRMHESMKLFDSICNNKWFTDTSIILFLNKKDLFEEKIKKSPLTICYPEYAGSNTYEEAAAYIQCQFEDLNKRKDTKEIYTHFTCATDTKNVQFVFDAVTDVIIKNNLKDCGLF
HTT aggregate: mutant huntingtin aggregation inhibition | PC12 HttQ103-GFP aggregates, Acumen cytometry, 40 h | 220,000 tested, 1.1% active | AID 1688 | Potency, µM (top dose mostly 46.1 µM), actives largely listed as inhibitors; active = well fitted curve in the direction sought with a large enough effect; inconclusive = small, poorly fitted or top-dose-only effect, or another doubt; inactive = no such curve, though single readings can be large; an effect the other way counts as inactive or inconclusive; also: nearly all actives have a fitted effect of over 60% in size
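PC12/HTTQ103-GFP, ecdysone-inducible; teb 100 nM; cpd qHTS titration; GFP aggregates read on laser cytometer, Ex 488/Em 500-530 nm.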
PNC inhibitor: inhibitors of perinucleolar compartment assembly | PC3M PTB-GFP, PNC prevalence imaging, 16 h; active compounds read low | activity change (PNC), negative = inhibition, % at 10 µM | 140,000 tested, 3.1% active | AID 2417;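 active = readout at or below -70, meaning at least 70% loss of cells showing the perinucleolar compartment, a nuclear body marking cancer cells; inconclusive = readout between -30 and a set limit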
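Read-out is percentage of cells bearing a perinucleolar compartment, from automated 20x imaging of fixed, Hoechst-stained PC3M PTB-GFP cells. Cells were seeded 4 h, then exposed 16 h to compound (23 nl of library stock) in duplicate plates.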
Numbers stand for hits; 0 = inactive; ? = inconclusive; - = not tested or not shown; [ ] = another dose, or the depositor's remark. Unless noted, calls follow the shape of the dose curve; as a rule, active = well fitted inhibition curve with a large enough effect (not every such curve was filed as active); inconclusive = small, poorly fitted or top-dose-only effect, or another doubt; inactive = no such curve, though single readings can be large or run the other way.

SMILES | ALDH1A1 block | HTT cytoprotect | HPGD block | RGS12 GoLoco inh | HTT aggregate | PNC inhibitor
Cc1ccc2cccc(Oc3ncnc4scc(-c5ccc(Cl)cc5)c34)c2n1 | 0 | 0[10 µM] | 0 | 0 | 0 | 0
COc1ccc(CCNC(=O)CSc2ccc(-c3ccncc3)nn2)cc1 | 0 | 0 | - | 0 | 0[9.22 µM] | -
Cc1noc(C)c1-c1nccc(N(C)Cc2ccco2)n1 | 14.1µM | 0 | - | 0 | - | -
CCn1c(O)c(N=NC(=O)CNc2ccc(C)cc2)c2ccccc21 | 0 | 0[10 µM] | 0 | 0 | 0 | 0
C=CC[n+]1c(-c2ccc(OC)c(OC)c2)csc1NNC(=O)Nc1ccccc1 | ? | 0 | 0 | 0 | 13µM | ?
C/C(Cl)=C\Cn1c(N2CCCCCC2)nc2c1c(=O)n(C)c(=O)n2C | 3.5µM | 0[10 µM] | 0 | 0 | 0 | 0
COc1ccccc1C(=O)NC(=O)CSc1cccc[n+]1[O-] | 0 | 0 | - | 0 | 0 | -
CCOC(=O)N1CCC(c2cc(=O)n3[nH]c(C)c(-c4ccc(F)cc4)c3n2)CC1 | 0 | 0 | ? | 0 | 11.2µM | 0
CN1CCN(c2ccc([N+](=O)[O-])cc2C(=O)c2ccc(Br)cc2)CC1 | 28µM | 0 | 0 | 0 | 0 | 0
O=C(O)CCCC[C@H]1CCSS1 | - | 0[1.9 µM] | - | - | - | -
N#Cc1ccccc1Sc1ccccc1C(=O)OCC(=O)N1CCN(C(=O)c2ccco2)CC1 | 14µM | 0[10 µM] | ? | 0 | 0 | 0
O=C(c1ccco1)N1CCN(S(=O)(=O)Cc2ccccc2Cl)CC1 | 10µM | 0 | - | 0 | 0 | -
COc1ccc(CCNC(=O)CSc2nncs2)cc1 | 0 | - | 0 | 0 | 0 | ?
CCOCCCNC(=O)CSCc1nc(-c2ccc(SC)cc2)oc1C | ? | 0 | - | 0 | 0 | -
COCCCn1c(SCC(=O)NCc2ccccc2)nc2ccccc2c1=O | 0 | 0[10 µM] | 0 | 0 | 0 | -100.0
COc1ccc(C(=O)NC(=S)Nc2cc(C)ccn2)cc1[N+](=O)[O-] | 0.32µM | 0[10 µM] | 0 | 0 | 0 | ?
COc1ccc(C2SCCN2S(=O)(=O)c2ccc(NC(C)=O)cc2)cc1 (configuration not stated) | 0 | 0 | 0 | 0 | 0 | 0
CCOC(=O)c1sc(NC(=O)C2CC=CCC2C(=O)O)nc1C (configuration not stated) | 0.13µM | 0 | 0 | 0 | 0 | 0
Cn1c(=O)c2c(nc(N3CCCCCC3)n2Cc2cccc3ccccc23)n(C)c1=O | 0.89µM | 0[0.074 µM] | 0 | 0 | ? | 0
N#C/C(=C\c1ccc(O)c(O)c1)C(=O)NCCc1ccccc1 | ? | 0[1.9 µM] | 25.1µM | 0 | - | -
Cc1ccc(S(=O)(=O)NNc2nc3ccccc3nc2C(F)(F)F)cc1 | 7.1µM | 0 | 3.2µM | 0 | 0 | 0
O=c1c(/C=N/Nc2ccccc2)c(Sc2nnnn2-c2ccccc2)nc2ccccn12 | 0 | 0[10 µM] | 0 | 0 | 0 | 0
O=C(c1ccco1)N1N=C(C2CCCCC2)CC1(O)C(F)(F)F (configuration not stated) | 6.31µM | 0[10 µM] | - | 0 | ? | -
CCOC(=O)N1CCN(S(=O)(=O)c2ccc(OCC(=O)OC)c(C)c2)CC1 | 0 | 0[0.074 µM] | 0 | 0 | 0 | -84
Cc1[nH]c(=O)[nH]c(=O)c1NS(=O)(=O)c1ccccc1 | 0 | 0[10 µM] | 0 | 0 | 0 | 0
SMILES | ALDH1A1 block | HTT cytoprotect | HPGD block | RGS12 GoLoco inh | HTT aggregate | PNC inhibitor
Cc1cc(C)n2cc(CSCc3ccccc3)nc2n1 | ? | 0[10 µM] | ? | 0 | 0 | -89
O=C(NC(=S)Nc1ccc(N2CCOCC2)c(Cl)c1)c1sc2ccccc2c1Cl | 3.5µM | 0[1.9 µM] | 0 | 0 | 0 | 0
CCCCCC1=C2CNC(CCC)(C(=O)OC)C=C2C(C)C1=O (configuration not stated) | 28µM | 0 | 0 | 0 | - | -
N#C/C(=C\c1ccc(O)c(O)c1)C(=O)NCCCCc1ccccc1 | ? | 0 | 8.91µM | 0 | - | -
O=C(CSc1nc(-c2ccccc2)cs1)NCc1ccco1 | 25.1µM | 0[10 µM] | 28.2µM | 0 | 0 | ?
O=C(O)COc1c(Cl)cc(/C=C2\NC(=O)NC2=O)cc1Br | 17.8µM | 0[10 µM] | - | 0 | 0[9.22 µM] | -
NCCc1nc(-c2nc(C(=O)O)cs2)cs1 | 0[13.5 µM] | 0[10 µM] | 0 | 0[14.2 µM] | - | -
COCCn1c(SCc2nc3ccccc3c(=O)[nH]2)nnc1-c1ccncc1 | 0 | 0[10 µM] | 0 | 0 | 0 | ?
COc1ccccc1NC(C#N)c1ccccc1OCc1ccccc1 (configuration not stated) | 17.8µM | - | 0 | 0 | 0 | 0
N#Cc1ccc(C(c2nnnn2C2CCCC2)N2CCC(Cc3ccccc3)CC2)cc1 (configuration not stated) | ? | 0 | 0 | 0 | 0 | 0
Cc1ccccc1C(=O)NC(=S)Nc1ccc(S(=O)(=O)N(C)c2ccccc2)cc1 | 18µM | 0 | 0 | 0 | ? | 0
COc1cc(NC(=O)CCN2CCN(Cc3ccccc3)CC2)cc(OC)c1 | 11µM | 0 | 0 | 0 | 0 | 0
CO/N=C(\C(=O)N[C@@H]1C(=O)N2C(C(=O)O)=C(CSc3nc(=O)c(O)nn3C)CSC12)c1csc(N)n1 (some centres not stated) | ? | - | 0 | 0 | - | -
COc1ccc(-c2nc3n(c(=O)c2C#N)CCS3)cc1 | 0 | - | - | 0 | 0 | -
Cc1cccc(NC2=C(NCCO)C(=O)c3ccccc3C2=O)c1 | 25.1µM | 0[10 µM] | 0 | 0 | 0 | 0
O=C(/C=C(\O)c1ccccc1)c1ccccc1O | 0 | 0 | 20µM | 0 | - | -
COc1ncc2nc(C)c(=O)n(C[C@H]3CCCO3)c2n1 | 0 | 0 | 0 | 0 | - | -
O=S(=O)(NC1CCCCC1Nc1ccc(Cl)cc1)c1ccccc1 (configuration not stated) | 14µM | 0[10 µM] | 0 | 0 | 0 | 0
Cc1ccc2occ(/C=N/O)c(=O)c2c1 | ? | 0 | 0 | 0 | 0 | 0
Cc1c(C(=O)NCC2COc3ccccc3O2)oc2ccc(S(=O)(=O)N3CCOCC3)cc12 (configuration not stated) | 0 | 0[10 µM] | 0 | 0 | ? | ?
CC(=O)O[C@H]1CC2(C)[C@@H](C[C@@H](O)[C@H]3[C@@]4(C)CC[C@@H](O)[C@@H](C)[C@@H]4CC[C@@]32C)C1=C(CCC=C(C)C)C(=O)O (some centres not stated) | 0 | - | 0 | 0 | - | -
Nc1nc(SCC(=O)Nc2ccc(Oc3ccccc3)cc2)n[nH]1 | 0 | 0[10 µM] | ? | 0 | 0 | ?
COC(=O)N/N=C/c1cn(Cc2ccccc2Cl)c2ccccc12 | 0 | 0[10 µM] | 0 | 0 | 0 | ?
O=S(=O)(CCN1CCSCC1)c1ccccc1 | - | 0[10 µM] | - | 0 | 0[9.22 µM] | -
CCc1cccc(NC(=O)Cn2c3[n+](c4ccc(C(F)(F)F)cc42)CCCCC3)c1 | 0 | 0[10 µM] | 0 | 14µM | 0 | 0
Cc1ccc(C(=O)NC(=S)Nc2ccc(NC(=O)c3cccc(Cl)c3)cc2)cc1 | 0 | 0[10 µM] | 0 | 0 | 0 | ?
